TDP1 cell CPT = qHTS for Inhibitors of human tyrosyl-DNA phosphodiesterase 1 (TDP1): qHTS in cells in presence of CPT; AID 686979, 2013; actives 12% (n = 420,000); Potency, µM (top dose mostly 46.2 µM), without a hit: at the top dose activity change, negative = growth inhibition, most hits filed as inhibitors; chicken DT40 Tdp1-/-;hTDP1 cells + 20 nM CPT, ATP luminescence, 48 h; also: nearly all actives have a fitted effect of over 55% in size
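Chicken DT40 Tdp1-/- cells stably complemented with human TDP1 were seeded at 400 cells/well in medium containing 20 nM camptothecin, exposed to pin-transferred compounds, and grown at 37 °C for at least 48 hr. Viability was read as ATP luminescence.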
RORg inh = qHTS for inhibitors of ROR gamma transcriptional activity; actives 5.4% (n = 310,000); Potency, µM (highest dose often 53.6 µM), for inactives: at the top dose activity change, negative = inhibition, hits mostly inhibitors; Nuclear receptor ROR-gamma (Mus musculus), P51450; Drosophila S2 Gal4-RORgamma UAS-luciferase reporter, 20 h; AID 2551, 2010; also: nearly all actives have a fitted effect of over 60% in size
Target sequence (P51450 whole entry, looked up, the tested form may be a part): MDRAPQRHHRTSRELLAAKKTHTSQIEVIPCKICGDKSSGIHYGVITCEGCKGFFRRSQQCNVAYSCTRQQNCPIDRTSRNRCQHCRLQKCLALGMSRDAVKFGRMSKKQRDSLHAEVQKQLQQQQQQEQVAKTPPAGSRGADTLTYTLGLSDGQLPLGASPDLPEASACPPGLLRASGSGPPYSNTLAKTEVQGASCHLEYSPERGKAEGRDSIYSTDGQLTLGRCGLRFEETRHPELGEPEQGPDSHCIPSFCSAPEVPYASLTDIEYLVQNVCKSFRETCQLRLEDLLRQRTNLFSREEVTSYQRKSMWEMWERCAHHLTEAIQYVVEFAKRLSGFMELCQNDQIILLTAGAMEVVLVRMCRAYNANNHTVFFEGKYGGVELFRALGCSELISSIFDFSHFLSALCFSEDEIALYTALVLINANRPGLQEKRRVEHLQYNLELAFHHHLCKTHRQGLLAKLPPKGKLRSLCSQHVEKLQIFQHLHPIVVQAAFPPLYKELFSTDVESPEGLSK
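Luciferase reporter read in Schneider cells carrying Gal4-RORγ (mouse) and UAS-Photinus luciferase; cells given compound 1 h before 700 uM copper sulfate induction, then incubated 20 h at ambient temperature.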
VP16 counter = VP16 counterscreen qHTS for inhibitors of ROR gamma transcriptional activity. Drosophila S2 Gal4-VP16 UAS-luciferase, luminescence, 20 h. Potency, µM (top dose mostly 53.6 µM), inactives show at the highest dose activity, negative = inhibition, usual class: inhibitors. actives 3.5% (n = 310,000). AID 2546, 2010;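 also: Gal4-VP16 expression switched on by copper sulfate through the metallothionein promoter; nearly all actives have a fitted effect of over 50% in size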
TDP1 block = qHTS Assay for Inhibitors of Tyrosyl-DNA Phosphodiesterase (TDP1); Tyrosyl-DNA phosphodiesterase 1 (Homo sapiens), Q9NUW8; recombinant TDP1, AlphaScreen DNA substrate cleavage; Potency, µM (top dose mostly 130 µM), for the others: top-dose activity change, negative = inhibition, hits mostly inhibitors; actives 0.28% (n = 350,000); AID 485290, 2010; also: nearly all actives have a fitted effect of over 40% in size
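Enzyme-compound mixtures sat 15 min at room temperature, followed by a 5 min reaction with 15 nM final substrate and 10 min with AlphaScreen beads. Recombinant human Tdp1 was used at 1 nM final.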
TDP1 cell noCPT = qHTS for Inhibitors of human tyrosyl-DNA phosphodiesterase 1 (TDP1): qHTS in cells in absence of CPT; actives 15% (n = 420,000); Potency, µM (series often up to 46.2 µM), for inactives: top-dose activity change, negative = growth inhibition, most hits filed as inhibitors; AID 686978, 2013; DT40 Tdp1-/- hTDP1 cells, no CPT, ATP luminescence, 48 h; also: nearly all actives have a fitted effect of over 55% in size
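Compound effects on proliferation are scored in DT40 Tdp1-/-;hTDP1 cells in the absence of CPT. ATP levels (CellTiter-Glo luminescence) are recorded after a ≥48 hr, 37 °C incubation.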
Active calls of the source: *; ? = inconclusive; . = not tested or not shown; ! = not active in a repeat; [ ] = another dose, or the depositor's remark. Sampled rows, rich in hits. Any-hit rate of the full collection: about 19%. Calls follow the shape of the dose curve; as a rule, active = well fitted curve in the direction sought with a large enough effect; inconclusive = small, poorly fitted or top-dose-only effect, or another doubt; inactive = no such curve, though single readings can be large; an effect the other way counts as inactive or inconclusive. % is scaled to controls: 0 for no effect and ±100 for the full control effect; potency is read from the fitted curve at half-maximal effect.

SMILES | TDP1 cell CPT | RORg inh | VP16 counter | TDP1 block | TDP1 cell noCPT
Cc1noc(C)c1C(=O)OCC(=O)c1c(N)n(CC(C)C)c(=O)n(C)c1=O | 18µM* | 8% | 6% | -2% | ?
Cc1ccc2c(Cl)cc(Cl)c(OCC(=O)Nc3cc(S(=O)(=O)N(C)C)ccc3C)c2n1 | 23µM* | -138% | ? | 8% | 15µM*
Cc1ccc(S(=O)(=O)N/N=C\c2cn(-c3ccccc3)nc2-c2ccccc2)cc1 | 2% | ? | 3% | 9% | -3%
O=C(c1cc(C2CC2)nn1-c1ccccc1)N1CCN(Cc2ccccc2F)CC1 | 16µM* | . | . | 11% | 23µM*
O=C(NCCc1ccccc1)c1cccc2c(-c3ccc(F)c(F)c3)coc12 | -44% | . | . | . | -44%
CCCCn1c(SCC(=O)NC(=O)NCc2ccco2)nc2cc(S(N)(=O)=O)ccc21 | -29% | 15% | 1% | 0% | ?
Cc1noc(C)c1S(=O)(=O)Nc1ccc(C(=O)NC2CCCCC2)cc1 | -3% | 30% | -7% | 3% | -15%
O=C(N1CCOCC1)N1CCCC(c2nc(-c3cccs3)no2)C1 (centres undefined) | -7% | 22% | 0% | 0% | 3%
COc1ccc(NC(=O)C2CCCN(CCCc3ccccc3)C2)cc1OCC(C)C (centres undefined) | 7.3µM* | -19% | -20% | 6% | 5.2µM*
Nc1cc(S(=O)(=O)N2CCCCC2)ccc1Oc1ccccc1 | ? | 31% | ? | 11% | 10µM*
CC(C)(C)[C@@H]1COC(=O)[C@H](Cc2ccc(F)cc2)CC/C=C\C[C@H](CC(=O)N(CCO)Cc2ccccc2)C(=O)N1 | 9.2µM* | . | . | 1% | 9.2µM*
Cc1ccc2c(n1)CC(C)(C)CC2=O | 0% | 2% | -6% | 5% | 0%
FC(F)Oc1ccc(/C=N/n2c(Cc3ccc(Br)cc3)n[nH]c2=S)cc1 | ? | 8.9µM* | ? | 13% | ?
CN(C)c1nc(Oc2ccc(/C=N/O)cc2)nc(N(C)C)n1 | -28% | 27% | -4% | 0% | -16%
CN(C)CCCN(C(=O)c1nc2ccccc2s1)c1nc2ccc(F)cc2s1 | 3.7µM* | . | . | . | 5.8µM*
Cc1cc(Br)cn2c(Cc3ccccc3)c(-c3ccc(Cl)cc3)nc12 | -2% | . | . | . | -20%
O=C(/C=C/c1ccc(F)cc1)NCCC1=CCCCC1 | 21µM* | 20% | ? | 4% | 16µM*
Cc1ccc(NC(=O)c2ccccc2)cc1-n1cnnn1 | -3% | 5% | -3% | 6% | -12%
Cc1cccn2c(=O)nc(SCC(=O)NCc3ccco3)nc12 | -3% | . | . | . | -2%
O=C1CSC(=S)N1/N=C/C=C/c1ccccc1 | -14% | 2.5µM* | ? | 8% | -1%
Cc1cccn2c(=O)cc(COc3ccc(NC(=O)C(C)Oc4ccccc4)cc3)nc12 (centres undefined) | ? | . | . | -3% | ?
Cc1c(Nc2ncccc2C(=O)O)cccc1C(F)(F)F | ? | 44% | -19% | -6%[56.1 µM] | 4µM*!
CC(Oc1ccc(Cl)cc1Cl)c1nc(-c2ccc(NC(=O)c3ccco3)cc2)no1 (centres undefined) | 23µM* | 35% | -15% | 1% | 16µM*
C=Cc1ccc(Cn2c(C(=O)O)c(CNCc3ccccc3)c3ccc(OC)cc32)cc1 | ? | . | . | 5% | 15µM*
COc1ccc(N=C2O/C(=C/c3sc(=S)n(CC4CCCO4)c3O)N=C2C#N)cc1 (centres undefined) | ? | -14% | 10% | 9% | 29µM*
SMILES | TDP1 cell CPT | RORg inh | VP16 counter | TDP1 block | TDP1 cell noCPT
COc1ccccc1N1C(=O)C=C(Sc2nc(C)cc(C)n2)C1=O | 1.2µM* | ? | ? | 7% | 2.3µM*
O=C(NCCN1CCN(C(=O)NC2CCCCC2)CC1)NC1CCCCC1 | -3% | 0% | 0% | 8% | -6%
CCOC(=O)C1=C(O)/C(=C/c2cc(OC)c(OC)c(OC)c2)SC1=Nc1ccc(OC)cc1 | ? | 1% | -7% | 4% | 21µM*
COc1ccc(C2CC(=O)Nc3c2c(=O)nc2c(C)cccn32)cc1 (centres undefined) | . | . | . | 8% | .
CC(C)C1C(=O)N(Cc2cn(Cc3ccco3)nn2)CCS(=O)(=O)N1Cc1ccc(-c2cccc(N(C)C)c2)cc1 (centres undefined) | ? | . | . | . | 16µM*
CCOC(=O)C1(CCCc2ccccc2)CCN(C(=O)CCCn2cncn2)CC1 | ? | ? | ? | 5% | 26µM*
COc1ccc(CSCCN)cc1Cl | -27% | 30% | 5% | 3% | ?
S=C(NCCC(c1ccccc1)c1ccccc1)Nc1ccccc1Cl | ? | 13µM* | ? | 6% | ?
c1ccc(CNc2nc(NCc3ccccc3)c3sccc3n2)cc1 | 23µM* | . | . | . | 18µM*
CCC(C)NC(=O)CN1c2cccc3cccc(c23)S1(=O)=O (centres undefined) | -26% | 12% | 1% | . | -28%
O=C(c1ccccc1)N1CCN(C(=O)c2ccccc2)c2ccccc21 | 8.2µM* | . | . | . | ?
CCOc1ccc(/C=C2\CCC(C3CCCC3)C2=O)cc1OC (centres undefined) | ? | 9% | 15% | . | ?
O=C(CC1S/C(=N/N=C/c2cccs2)NC1=O)Nc1ccc(Cl)c(Cl)c1 (centres undefined) | ? | -19% | ? | 3% | ?
O=C1NC(c2ccccn2)Nc2sc3c(c21)CCC3 (centres undefined) | 1% | 14µM* | ? | -12% | ?
CCCCN1CC(=O)N2[C@H]3c4ccc(OC)cc4OC[C@@H]3[C@H](C(=O)OCC)[C@]2(C)C1=O | -13% | . | . | 0% | -21%
O=C(NCC(c1ccc(Cl)cc1)N1CCCCC1)c1ccc(F)cc1 (centres undefined) | 13µM* | . | . | 6% | 13µM*
